Source: PubChem BioAssay
Shown are actives, neighbours in structure and some others; about 21% of the full set was active somewhere.
NS1 function inh: influenza NS1 inhibition. Potency, µM (titrated, usually from 46.1 µM). 270,000 compounds, 0.4% hits; calls by dose curve; also: actives are rising curves; nearly all actives have a fitted effect of over 50% in size
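S. cerevisiae expressing influenza A NS1, grown in glucose, washed, then diluted 1:100 into pH 6.0 -URA galactose medium with 23 nl compound. Growth recovery read as OD600; NS1-free strain serves as control.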
Shiga toxin inh: inhibitors of Shiga toxin in Vero cells. Vero cells, Shiga toxin protein synthesis inhibition reporter. inhibition, % at 38.7 µM. 290,000 compounds, 9.2% hits. AID 2315; in the data active = inhibition mostly above about 28%, no sharp cut-off; inactive = mostly below about 43%
Pf growth 48h: inhibits P. falciparum growth in the first generation, 48 h; P. falciparum luciferase growth in erythrocytes, 48 h; Potency, µM (series often up to 28.7 µM), usual class: inhibitors; 310,000 compounds, 5.9% hits
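Luciferase-expressing P. falciparum in infected erythrocytes (2% hematocrit, 0.1% parasitemia final) in RPMI 1640/0.5% Albumax were exposed to compound for 48 hours at 37 C, 5% CO2; growth read as luminescence.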
Pf growth 96h: P. falciparum growth inhibition at 96 hours. P. falciparum luciferase reporter growth, 96 h. Potency, µM (series often up to 28.7 µM), actives largely listed as inhibitors. 320,000 compounds, 6.9% hits
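Two parasite generations (96 h, 37 C, 5% CO2) of compound exposure in infected erythrocytes (0.05% parasitemia, 2% hematocrit). Luciferase-reporter P. falciparum; decreased luminescence indicates inhibited growth, aimed at apicoplast-acting delayed death.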
Giardia FBPA inh: Giardia lamblia aldolase inhibition. A8B2U2. 290,000 compounds, 0.71% hits. Potency, µM (titrated, usually from 59.6 µM), usual class: inhibitors. purified Giardia FBPA; also: nearly all actives have a fitted effect of over 55% in size
Target sequence (A8B2U2 whole entry, looked up): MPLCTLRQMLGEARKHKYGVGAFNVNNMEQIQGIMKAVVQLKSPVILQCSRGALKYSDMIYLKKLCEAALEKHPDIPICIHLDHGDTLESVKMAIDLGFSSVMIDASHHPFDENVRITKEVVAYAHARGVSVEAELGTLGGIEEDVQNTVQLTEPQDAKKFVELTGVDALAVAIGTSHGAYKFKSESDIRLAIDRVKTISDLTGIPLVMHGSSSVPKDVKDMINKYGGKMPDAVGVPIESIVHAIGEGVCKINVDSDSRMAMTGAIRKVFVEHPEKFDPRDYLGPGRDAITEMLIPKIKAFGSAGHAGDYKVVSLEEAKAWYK
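40 nM FBPA preincubated 10 min at RT with compound (up to 57.5 uM final), then substrate plus GAPDH/TPI/NAD/arsenate coupling and diaphorase/resazurin added. Fluorescence read after 20 min at RT, 525/598 nm.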
CHX counter: counter-screen for Shiga toxin inhibitors: cycloheximide protein synthesis inhibition; cell reporter, cycloheximide protein synthesis inhibition counterscreen; max response, %; 300,000 compounds, 12% hits; in the data active = max response mostly above about 13%, no sharp cut-off; inactive = mostly below about 14%; also: read at 38.3 µM for the half of the compounds with a filed dose
Hits are given with their value; - = inactive; ? = inconclusive; . = not tested or not shown; [ ] = remark or other dose. Unless noted, calls follow the shape of the dose curve; as a rule, active = well fitted curve in the direction sought with a large enough effect; inconclusive = small, poorly fitted or top-dose-only effect, or another doubt; inactive = no such curve, though single readings can be large; an effect the other way counts as inactive or inconclusive.

SMILES | NS1 function inh | Shiga toxin inh | Pf growth 48h | Pf growth 96h | Giardia FBPA inh | CHX counter
COc1cc(/C=C/C(=O)c2ccc([N+](=O)[O-])o2)ccc1O | . | . | 13µM | ? | . | .
COc1cc(C2Nc3ccccc3C(=O)N2c2ccc(Cl)cc2)c(Cl)cc1OCC(=O)O (stereo unspecified) | - | 70.9 | - | - | - | 53.9
O=C(Nc1cccc2ccccc12)c1cnccn1 | - | 62 | - | . | - | 31
COc1ccc(OCCNc2cc(N3CCOCC3)ccc2[N+](=O)[O-])cc1 | - | - | - | ? | - | -
COc1ccc(CCN2CC(C(=O)Nc3ccccc3F)CC2=O)cc1OC (stereo unspecified) | . | . | ? | - | . | .
CCCn1nc(C(=O)Nc2cc(C(=O)OC)ccc2C)c2ccccc2c1=O | - | - | - | ? | - | -
O=C(Nc1ccc(NC(=O)C2CC2)nc1)c1cccnc1 | - | - | - | - | - | -
Cc1ccc(-c2nc3c(c(=O)[nH]c(=O)n3CC(C)C)n2CC(C)C)cc1[N+](=O)[O-] | - | - | ? | ? | - | -
CCC(=O)NCCc1nc2cc(NC(=O)c3cccc([N+](=O)[O-])c3)ccc2n1C | - | - | - | - | - | -
CCC1Sc2ccc(S(=O)(=O)N3CCN(c4ccccc4)CC3)cc2NC1=O (stereo unspecified) | - | - | ? | 10µM | . | -
CCSc1nnc(COc2ccccc2)n1CC | - | - | - | - | - | -
COc1ccc(NC(=O)c2cc(C)nn2-c2ccccc2)cc1 | - | 58 | -[0.00184 µM] | - | - | 37
Nc1cccc(Oc2cnccn2)c1 | - | - | . | - | - | -
CCn1c(SCC(=O)Nc2ccc(-c3nc4ccc(C)cc4s3)cc2)nnc1-c1ccccc1 | - | 58.9 | - | 13.1µM | - | 33.9
COc1ccc(C(=O)NCCOc2cccc(OC)c2)cc1 | - | - | - | - | - | -
COc1ccc(C2CC(=O)c3c([nH]c(C(=O)OC(C)C)c3C)C2)cc1OC (stereo unspecified) | ? | - | ? | - | - | -
CCCCOC(=O)c1[nH]c2c(c1C)C(=O)CC(c1cc(OC)c(OC)c(OC)c1)C2 (stereo unspecified) | - | - | 2.9µM | - | - | -
CCOC(=O)[C@H]1[C@H]2COc3ccc(OC)cc3[C@H]2N2C(=O)CNC(=O)[C@@]12C | . | . | - | - | . | .
CNC(=O)c1ccsc1NC(=O)c1ccc(S(=O)(=O)N2CCCc3ccccc32)cc1 | ? | - | 11.7µM | 9.28µM | - | -
CCCCN1CC(=O)N2[C@H]3c4ccc(OC)cc4OC[C@@H]3[C@H](c3ccccc3)[C@]2(C)C1=O | . | . | 2.1µM | 7.4µM | . | .
CC12CC3CC(C)(C1)CC(C(=O)NC1=NCCS1)(C3)C2 | - | - | . | 12µM | - | -
N#Cc1cc([N+](=O)[O-])ccc1NC(=O)COC(=O)CC1CCCC1 | - | - | - | - | - | -
CC1CCCCN1CC(O)COCc1ccccc1 (stereo unspecified) | - | - | - | - | - | -
COc1cc(C(=O)NCc2nnc(SCC(=O)Nc3cccc(C)c3)o2)cc(OC)c1OC | - | - | . | 7.38µM | - | -
CCOC(=O)N1CCc2c(sc3c2c(=O)n(-c2ccc(CC)cc2)c(=O)n3CC(=O)NCC2CCCO2)C1 (stereo unspecified) | - | - | 5.2µM | ? | . | -
SMILES | NS1 function inh | Shiga toxin inh | Pf growth 48h | Pf growth 96h | Giardia FBPA inh | CHX counter
CCN1CCN(C(=O)c2ccccc2NS(=O)(=O)c2ccc(Cl)cc2)CC1 | - | - | - | - | - | -
COc1ccc(/C=C2/SC(=S)N(CCCC(=O)Nc3cccc(O)c3)C2=O)cc1 | - | 45.0 | 14.7µM | ? | - | 34.9
O=C(CSc1nccc(=O)[nH]1)Nc1cccc(S(=O)(=O)N2CCOCC2)c1 | . | - | - | - | - | -
CC1(C)C2CCC1(C)C(Nc1ccccc1)C2 (stereo unspecified) | - | - | - | ? | - | -
COc1ccc(CCNC(=O)CCCn2ncn3c(cc4occc43)c2=O)c(OC)c1 | - | - | - | ? | - | -
c1ccc(-n2ncc3c(NCCCN4CCOCC4)ncnc32)cc1 | - | 148.3 | - | ? | . | 34.3
O=C(Nc1ccccc1-c1ccccc1)c1ccc(=O)[nH]n1 | - | 83 | - | 15µM | - | 46
CCOC(=O)CC(=O)CSc1ccc2nnc(-c3ccccc3)n2n1 | ? | - | 3.7µM | ? | - | -
Cc1ccc(NC(=O)c2cccc(S(=O)(=O)N(C)C3CCCCC3)c2)nc1 | . | . | 5.2µM | 9.3µM | . | .
O=C(NC1=NCCS1)C12CC3CC(C1)CC(C(=O)NC1=NCCS1)(C3)C2 | - | - | - | - | - | -
CCCCn1c(=NC(=O)c2ccco2)c(C(=O)OCC)cc2c(=O)n3cccc(C)c3nc21 | - | - | 11.7µM | 5.86µM | - | -
NC(=S)N/N=C/c1cccc(O)c1O | - | - | ? | - | ? | -
O=C(COC(=O)c1ccc(N2CCCC2=O)cc1)c1ccccc1 | - | 83 | - | - | - | 31
Cc1ccc(-c2nc(N3CCOCC3)s[n+]2-c2ccccc2)cc1 | - | 85.1 | - | - | - | 61.6
CC(C)OC(=O)Nc1ccc(-c2ccc(NC(=O)OC(C)C)cc2Cl)c(Cl)c1 | ? | - | - | - | - | -
Cc1ccc(S(=O)c2ccc(C)cc2)cc1 | - | - | - | - | - | -
CN(C)CCCNC(=O)c1ccccn1 | - | - | . | - | - | -
O=C(CN1CCCC1)Nc1ccc([N+](=O)[O-])cc1 | - | - | - | - | - | -
COc1cccc(/C=N/NC(=O)c2cccc3ccccc23)c1 | - | - | - | ? | - | -
Cc1cc(N2CCN(C)CC2)nc2ccc(NC(=S)N3CCCCC3)cc12 | - | - | 3.3µM | 9.3µM | - | -
Cc1cc(N(C(=O)c2ccco2)C(C(=O)NC2CCCCC2)c2ccccc2)ccc1-n1cnnn1 (stereo unspecified) | - | - | 9.28µM | . | - | -
Cc1cc(C)c2nc(N3CCC(C(=O)NCc4ccccn4)CC3)sc2c1 | . | - | - | - | - | 47.3
CCCNC(=S)N1CCN(C(c2ccccc2)c2ccccc2)CC1 | - | - | ? | ? | - | -
O=C(Nc1ccc(NC(=O)C2CC2)nc1)c1cccs1 | - | 60 | - | - | - | 30
COc1cc(-c2cc(C(=O)NCc3ccco3)c3ccccc3n2)cc(OC)c1OC | - | - | ? | 10µM | - | 23
SMILES | NS1 function inh | Shiga toxin inh | Pf growth 48h | Pf growth 96h | Giardia FBPA inh | CHX counter
C[N+](C)(C)c1ncnc2c1ncn2[C@@H]1CCCCO1 | - | . | . | . | . | .
CCOC(=O)c1c(NC(=O)Cc2ccccc2)sc2c1CCN(CC)C2 | - | - | ? | ? | ? | -
Cc1ccccc1COC(=O)c1nn(-c2ccccc2)nc1N | . | 53.9 | - | ? | - | 31.7
Cc1ccccc1C1=NC(c2ccc(F)cc2F)ON1 (stereo unspecified) | - | - | - | . | - | 30.4
Cn1c(C(=O)N2CCC(C(=O)N3CCN(Cc4ccc5c(c4)OCO5)CC3)CC2)cc2sccc21 | - | - | ? | 10.4µM | - | -
Cc1ccc(C)c(OCc2cc(C(=O)N3CC[C@H](O)C3)no2)c1 | - | 92 | - | - | . | 34
O=C(/C=C/c1ccccc1[N+](=O)[O-])OCC(=O)c1ccccc1 | - | 79 | - | - | - | 37
Cc1ccc2nc(-c3ccc(NC(=O)CSc4nc(N)cc(=O)[nH]4)cc3)sc2c1 | ? | 94.0 | - | - | - | 30.3
